From PubChem BioAssay come the findings set out here.

Values without a mark were called inactive. For some of these results: Measured potencies and affinities stand elsewhere. Active and inactive are the calls of the source. Unless noted, how the calls were made is not given here.

Experiment [1] in a line: antimalarial activity against Dd2 strain (AID 2302;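 active means growth inhibition above 50% at the single 2 µM test dose, taken to imply half-maximal potency below 2 µM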;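 further: 0% = DMSO untreated growth and 100% = chloroquine plus artemisinin killed control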). As to conditions: P. falciparum Dd2 in RBCs, LDH growth readout, 72 h; at 2 µM; active compounds read high.
Experiment [2] is described as follows: HepG2 cytotoxicity, primary screen, cytotoxicity control for P. falciparum antimalarial project, cell-based, ATP luminescence (AID 2303;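 active means inhibition above 50%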;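 further: 0% = DMSO wells and 100% = digitonin-killed cells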). The following applies: HepG2 viability, 24-48 h, at 10 µM, active compounds read high.
Experiment [3] addresses L-lactate dehydrogenase (Plasmodium falciparum (isolate CDC / Honduras)) (UniProt Q27743). In words: PfLDH activity inhibition – cell lysate, 3D7 strain, counter-screen for P. falciparum growth inhibition project (AID 2304).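 Further: 0% = vehicle and 100% = reference inhibitor.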 The following applies: P. falciparum 3D7 crude extract, LDH APAD/NBT absorbance; at 2 µM; active compounds read high. (A counterscreen serves to expose hits that act by an unwanted route or on another target.)

A short description of experiment [4]: inhibition of 3D7 malaria parasite growth – strain 3D7 (AID 2306).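 Further: 0% = DMSO wells and 100% = chloroquine plus artemisinin control wells.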 As to conditions: P. falciparum 3D7 erythrocytic growth, LDH absorbance, 72 h; at 2 µM; active compounds read high.
In experiment [5] the target is Calcium-dependent protein kinase 1 (Plasmodium falciparum (isolate 3D7)) (UniProt P62344). Nature of the experiment: PfCDPK1 kinase inhibitors, biochemical, TCAMS library (AID 1159585; cut-off not given, nearly all actives have IC50 up to about 0.98 µM;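 further: inhibitors leave more ATP so luminescence rises with inhibition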). As to conditions: recombinant PfCDPK1, Kinase-Glo ATP depletion luminescence. Background: Kinase-Glo reads ATP consumption through a luciferase reaction.
Experiment [6] addresses Plasmodium falciparum protein kinase 6 (PK6, PF3D7_1337100) (UniProt Q8IDW1). In words: PfPK6 kinase inhibitors, biochemical, TCAMS library (AID 1159586). The following applies: recombinant PfPK6, Kinase-Glo ATP depletion luminescence.
Experiment [7] has as its target Protein kinase 7 (PK7), Plasmodium falciparum 3D7 (PF3D7_0213400) (UniProt Q7YTF7). Nature of the experiment: inhibition of Plasmodium PK7 catalytic activity – biochemical, TCAMS antimalarial set, Kinase-Glo luminescence (AID 1159587). The following applies: recombinant PfPK7, Kinase-Glo ATP depletion luminescence.
In experiment [8] the target is Calcium-dependent protein kinase 4 (Plasmodium falciparum (isolate 3D7)) (UniProt Q8IBS5). Nature of the experiment: PfCDPK4 kinase inhibitors, biochemical, TCAMS library (AID 1159588; cut-off not given, nearly all actives have IC50 up to about 0.91 µM). The following applies: recombinant PfCDPK4, Kinase-Glo ATP depletion luminescence.
Sequence of Calcium-dependent protein kinase 4 (Plasmodium falciparum (isolate 3D7)) (Q8IBS5 whole entry, looked up): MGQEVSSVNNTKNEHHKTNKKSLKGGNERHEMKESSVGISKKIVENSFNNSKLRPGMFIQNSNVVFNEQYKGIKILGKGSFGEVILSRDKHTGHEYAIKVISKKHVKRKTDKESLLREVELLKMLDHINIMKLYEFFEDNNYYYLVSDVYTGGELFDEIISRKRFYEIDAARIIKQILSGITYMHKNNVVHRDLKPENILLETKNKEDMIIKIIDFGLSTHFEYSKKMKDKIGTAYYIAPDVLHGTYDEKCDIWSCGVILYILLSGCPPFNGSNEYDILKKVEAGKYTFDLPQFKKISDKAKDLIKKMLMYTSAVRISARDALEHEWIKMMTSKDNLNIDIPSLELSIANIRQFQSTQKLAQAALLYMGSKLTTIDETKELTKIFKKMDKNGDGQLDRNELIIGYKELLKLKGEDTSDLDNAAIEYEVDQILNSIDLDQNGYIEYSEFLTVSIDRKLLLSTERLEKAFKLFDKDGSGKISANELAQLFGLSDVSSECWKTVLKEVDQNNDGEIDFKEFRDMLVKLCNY

Sequence of Plasmodium falciparum protein kinase 6 (PK6, PF3D7_1337100) (Q8IDW1 1-305): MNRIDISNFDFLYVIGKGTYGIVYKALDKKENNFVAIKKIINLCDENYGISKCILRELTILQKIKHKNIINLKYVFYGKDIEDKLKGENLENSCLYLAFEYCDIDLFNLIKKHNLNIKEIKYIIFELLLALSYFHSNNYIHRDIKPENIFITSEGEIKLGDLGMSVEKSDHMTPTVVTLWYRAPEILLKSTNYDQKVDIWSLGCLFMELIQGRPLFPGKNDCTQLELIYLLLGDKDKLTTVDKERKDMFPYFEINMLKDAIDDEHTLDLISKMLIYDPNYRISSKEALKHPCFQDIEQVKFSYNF
Sequence of Calcium-dependent protein kinase 1 (Plasmodium falciparum (isolate 3D7)) (P62344 whole entry, looked up): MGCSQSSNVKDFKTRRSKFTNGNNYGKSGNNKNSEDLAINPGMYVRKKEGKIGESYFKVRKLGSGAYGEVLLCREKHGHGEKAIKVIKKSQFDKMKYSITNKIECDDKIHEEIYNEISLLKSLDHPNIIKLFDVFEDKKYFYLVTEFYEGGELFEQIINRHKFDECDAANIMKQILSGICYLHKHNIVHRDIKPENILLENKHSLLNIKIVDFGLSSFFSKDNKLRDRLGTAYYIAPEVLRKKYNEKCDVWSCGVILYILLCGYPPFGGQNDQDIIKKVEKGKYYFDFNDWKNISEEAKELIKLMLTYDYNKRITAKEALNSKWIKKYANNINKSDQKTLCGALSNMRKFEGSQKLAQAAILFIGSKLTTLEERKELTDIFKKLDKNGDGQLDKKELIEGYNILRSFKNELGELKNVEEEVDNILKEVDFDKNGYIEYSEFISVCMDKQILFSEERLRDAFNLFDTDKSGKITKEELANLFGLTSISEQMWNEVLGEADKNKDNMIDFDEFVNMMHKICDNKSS
Sequence of Protein kinase 7 (PK7), Plasmodium falciparum 3D7 (PF3D7_0213400) (Q7YTF7 1-343): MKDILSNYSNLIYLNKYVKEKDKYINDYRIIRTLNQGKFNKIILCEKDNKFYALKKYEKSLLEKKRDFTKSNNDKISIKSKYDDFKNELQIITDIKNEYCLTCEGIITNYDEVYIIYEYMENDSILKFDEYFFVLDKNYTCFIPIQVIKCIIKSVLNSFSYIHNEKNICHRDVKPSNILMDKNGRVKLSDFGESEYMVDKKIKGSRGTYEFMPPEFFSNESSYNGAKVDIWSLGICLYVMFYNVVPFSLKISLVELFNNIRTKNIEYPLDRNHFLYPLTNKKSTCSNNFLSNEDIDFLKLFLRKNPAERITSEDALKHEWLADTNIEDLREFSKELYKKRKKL
Sequence of L-lactate dehydrogenase (Plasmodium falciparum (isolate CDC / Honduras)) (Q27743 whole entry, looked up): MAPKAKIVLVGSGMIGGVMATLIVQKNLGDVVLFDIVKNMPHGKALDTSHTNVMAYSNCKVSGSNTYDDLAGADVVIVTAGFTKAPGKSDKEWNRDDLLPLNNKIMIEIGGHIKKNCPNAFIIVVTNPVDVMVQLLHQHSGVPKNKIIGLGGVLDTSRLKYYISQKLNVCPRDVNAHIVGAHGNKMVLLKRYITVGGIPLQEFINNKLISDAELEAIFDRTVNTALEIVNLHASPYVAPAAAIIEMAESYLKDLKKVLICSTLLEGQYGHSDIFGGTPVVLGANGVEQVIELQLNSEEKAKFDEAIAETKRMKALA

In the case of `O=C(Nc1cccc(-c2ccc(-c3nc4ccccc4[nH]3)cc2)c1)Nc1ccc2c(c1)OCO2`, the growth inhibition in experiment [1] is 8%; in experiment [4], 90% (active). Besides, the values for the inhibition in experiment [2] and in experiment [3] were 20% and -1%, respectively. The result in experiment [5], in experiment [6], in experiment [7] and in experiment [8] was inactive.
Consider `O=C(NCCCCCN1CCC(c2c[nH]c3ccccc23)CC1)Nc1ccc(I)c(Cl)c1`, for which the growth inhibition in experiment [1] was 5%; in experiment [4], 99% (active). The inhibition in experiment [2] was 88% (active); in experiment [3], 3%. For the same compound, the result in experiment [5], in experiment [6], in experiment [7] and in experiment [8] was inactive.
`Cn1nccc1C(=O)NCCNCc1cccc(-c2ccc(-c3nc4ccccc4[nH]3)cc2)c1`: the values for the growth inhibition in experiment [1] and in experiment [4] were 98% (active) and 100% (active), respectively. Moreover, the inhibition in experiment [2] is 19%; in experiment [3], 4%. In addition, the result in experiment [5], in experiment [6], in experiment [7] and in experiment [8] was inactive.
As to `Cc1nc(N)nc(N)c1OCCCOc1ccccc1Br`, the growth inhibition was 96% (active) in experiment [1] and 94% (active) in experiment [4]. Further, the figures for the inhibition in experiment [2] and in experiment [3] were 57% (active) and -3%, respectively. The outcome in experiment [5], in experiment [6], in experiment [7] and in experiment [8] was inactive.
Regarding `O=C(NCCNc1ccnc2cc(Cl)ccc12)c1ccccc1F`, the growth inhibition is 98% (active) in experiment [1] and 99% (active) in experiment [4]. The inhibition in experiment [2] was 30%; in experiment [3], 0%. Moreover, the result in experiment [5], in experiment [6], in experiment [7] and in experiment [8] was inactive.
In the case of `Cc1ccc2c(Cl)c(C(=O)N3CC(C)OC(C)C3)sc2c1` (stereo not given), the growth inhibition is 98% (active) in experiment [1] and 100% (active) in experiment [4]. The inhibition in experiment [2] was 4%; in experiment [3], 3%. Besides, the result in experiment [5], in experiment [6], in experiment [7] and in experiment [8] was inactive.
In the case of `CCCCCCCCCc1c(C)[nH]c2ccccc2c1=O`, the results for the growth inhibition in experiment [1] and in experiment [4] were 96% (active) and 97% (active), respectively. For the same compound, the inhibition is -16% in experiment [2] and 7% in experiment [3]. For the same compound, the outcome in experiment [5], in experiment [6], in experiment [7] and in experiment [8] was inactive.
Turning to `CN1C[C@@H](c2ccccc2)c2cc(O)c(CN3CCCCC3)cc2C[C@H]1Cc1ccccc1`, the growth inhibition in experiment [1] and in experiment [4] was 99% (active) in each case. The inhibition was -6% in experiment [2] and -8% in experiment [3]. Further, the result in experiment [5], in experiment [6], in experiment [7] and in experiment [8] was inactive.
On to `CC(C)c1ccc(OCC(O)CN(C)C(C)C(O)c2ccccc2)c(Br)c1` (stereo not given), for which the values for the growth inhibition in experiment [1] and in experiment [4] were 97% (active) and 95% (active), respectively. In addition, the inhibition is 36% in experiment [2] and -3% in experiment [3]. Moreover, the result in experiment [5], in experiment [6], in experiment [7] and in experiment [8] was inactive.
With `CC(C)NCc1ccc(-c2ccc(-c3nc4ccc(C(F)(F)F)cc4[nH]3)s2)cc1`, the growth inhibition is 94% (active) in experiment [1] and 101% (active) in experiment [4]. In addition, the inhibition was 30% in experiment [2] and 1% in experiment [3]. The result in experiment [5], in experiment [6], in experiment [7] and in experiment [8] was inactive.
As to `COc1cc2nc(N3CCC(c4ccccc4)CC3)nc(NCc3ccc(=O)[nH]c3)c2cc1OC`, the growth inhibition is 58% (active) in experiment [1] and 100% (active) in experiment [4]. Besides, the inhibition is 12% in experiment [2] and 0% in experiment [3]. Further, the outcome in experiment [5], in experiment [6], in experiment [7] and in experiment [8] was inactive.
`CC1SC(=S)NC1C(=O)O` (stereo not given): the growth inhibition in experiment [1] is -1%; in experiment [4], 94% (active). Moreover, the results for the inhibition in experiment [2] and in experiment [3] were 3% and 0%, respectively. Besides, the result in experiment [5], in experiment [6], in experiment [7] and in experiment [8] was inactive.
Consider `NC(=O)c1ccccc1OCC(=O)Nc1cccc(-c2cccc(-c3nc4ccccc4[nH]3)c2)c1`, for which the growth inhibition in experiment [1] is 46%; in experiment [4], 88% (active). Moreover, the results for the inhibition in experiment [2] and in experiment [3] were 23% and 3%, respectively. Also, the outcome in experiment [5], in experiment [6], in experiment [7] and in experiment [8] was inactive.
For the compound `Cc1cccc2[nH]c(-c3ccc(-c4ccc(CN5CCN(c6cnccn6)CC5)cc4)s3)nc12`, the growth inhibition in experiment [1] was 42%; in experiment [4], 94% (active). Further, the values for the inhibition in experiment [2] and in experiment [3] were 11% and -6%, respectively. For the same compound, the outcome in experiment [5], in experiment [6], in experiment [7] and in experiment [8] was inactive.
Take `O=C(/C=C/c1ccc(Cl)c(Cl)c1)N1CCC(CCCN2CCC(c3c[nH]c4ccc(O)cc34)CC2)CC1`: the growth inhibition in experiment [1] is 99% (active); in experiment [4] it was 102% (active). The values for the inhibition in experiment [2] and in experiment [3] were 60% (active) and 1%, respectively. The result in experiment [5], in experiment [6], in experiment [7] and in experiment [8] was inactive.
In the case of `CN(CCO)Cc1cccc(-c2ccc(NC(=O)c3cccc(C#N)c3)cc2)c1`, the figures for the growth inhibition in experiment [1] and in experiment [4] were 57% (active) and 97% (active), respectively. In addition, the inhibition is 23% in experiment [2] and 9% in experiment [3]. For the same compound, the outcome in experiment [5], in experiment [6], in experiment [7] and in experiment [8] was inactive.
Take `O=C(NCCc1ccc(F)cc1)c1ccc(N2CCN(c3ccncc3)CC2)nc1`: the growth inhibition in experiment [1] is 3%; in experiment [4] it was 88% (active). The inhibition is 1% in experiment [2] and -4% in experiment [3]. Besides, the outcome in experiment [5], in experiment [6], in experiment [7] and in experiment [8] was inactive.
Turning to `O=C(Nc1ccc(F)c(F)c1)c1ccc(CN2CCCN(Cc3cccc(O)c3)CC2)cc1`, the results for the growth inhibition in experiment [1] and in experiment [4] were 57% (active) and 92% (active), respectively. Besides, the inhibition in experiment [2] was 43%; in experiment [3], -1%. In addition, the outcome in experiment [5], in experiment [6], in experiment [7] and in experiment [8] was inactive.
As for `NC(=NCCc1ccccc1Cl)c1ccc2ccccc2c1`, the growth inhibition is 11% in experiment [1] and 88% (active) in experiment [4]. Also, the inhibition in experiment [2] is 25%; in experiment [3], -2%. In addition, the result in experiment [5], in experiment [6], in experiment [7] and in experiment [8] was inactive.
In the case of `C=CCc1c(C(=O)NCC23CC4CC(CC(C4)C2)C3)[nH]c2ccccc2c1=O`, the growth inhibition is 79% (active) in experiment [1] and 86% (active) in experiment [4]. Further, the results for the inhibition in experiment [2] and in experiment [3] were 40% and 2%, respectively. Further, the outcome in experiment [5], in experiment [6], in experiment [7] and in experiment [8] was inactive.

As usually defined, the inhibition is the relative decrease from the control value, in per cent.
